# High-throughput results: PubChem, NMMLSC
# MEKK3 PB1 HTS = modulators of MEKK3-MEK5 PB1 binding, primary screen, biochemical, wildtype MEKK3, multiplex bead flow cytometry, Alexa488-MEK5; Mitogen-activated protein kinase kinase kinase 3 (Homo sapiens), Q99759; AID 1529, 2009; bead-based flow cytometry, Alexa488-MEK5 binding to MEKK3; actives lie on both sides; 0 = blocked by unlabeled MEK5, 100 = vehicle; 290,000 tested, 1.4% active; binding response (% of control), % at 10 µM;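 active means binding response more than 3 SD above or below the average of its plate-row segment, actives on both sides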;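 further: Alexa488 bead fluorescence after subtracting the streptavidin-only scavenger bead signal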
# Target sequence (Q99759 whole entry, looked up): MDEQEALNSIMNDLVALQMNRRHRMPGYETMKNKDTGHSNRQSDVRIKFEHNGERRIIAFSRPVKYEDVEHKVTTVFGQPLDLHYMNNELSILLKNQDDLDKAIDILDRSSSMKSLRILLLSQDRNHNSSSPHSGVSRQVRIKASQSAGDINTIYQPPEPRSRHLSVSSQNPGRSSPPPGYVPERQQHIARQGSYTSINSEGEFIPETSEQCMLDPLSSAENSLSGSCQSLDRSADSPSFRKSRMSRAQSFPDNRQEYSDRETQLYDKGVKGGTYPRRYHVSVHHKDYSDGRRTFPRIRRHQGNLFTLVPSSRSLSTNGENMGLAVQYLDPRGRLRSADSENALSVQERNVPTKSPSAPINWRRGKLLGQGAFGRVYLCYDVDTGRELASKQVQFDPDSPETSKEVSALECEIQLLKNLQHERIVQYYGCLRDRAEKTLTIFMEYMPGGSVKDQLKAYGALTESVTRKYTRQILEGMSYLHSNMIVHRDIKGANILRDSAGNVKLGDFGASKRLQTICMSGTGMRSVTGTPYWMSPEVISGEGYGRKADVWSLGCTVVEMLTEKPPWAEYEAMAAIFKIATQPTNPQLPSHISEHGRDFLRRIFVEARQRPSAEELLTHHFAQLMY
# MEKK2 mut-MEK5 = MEK5 binding signal on mutant MEKK2 PB1, primary screen, biochemical, multiplex bead flow cytometry, Alexa488-MEK5; Alexa488-MEK5 binding to MEKK2 mutant; percent response, % at 10 µM; 290,000 tested, 0.35% active; in the data active means percent response above about 24%, passing the limit was not always enough
# MEKK2 WT-MEK5 = modulators of MEK5 binding to wildtype MEKK2, primary screen, biochemical, multiplex bead flow cytometry, Alexa488-MEK5. 290,000 tested, 1.1% active. Mitogen-activated protein kinase kinase kinase 2 (Homo sapiens), Q9Y2U5. binding response (% of control), % at 10 µM. Alexa488-MEK5 binding to MEKK2 WT; actives lie on both sides. AID 1531, 2009; in the data active means binding response below about 67% or above about 130%
# GRK2 inh = compounds blocking aptamer binding on GRK2 – biochemical, human GRK2, bead flow cytometry, HTS, primary screen. FAM-aptamer displacement from GRK2. inhibition of aptamer binding, % at 10 µM. 330,000 tested, 0.59% active. AID 488847, 2010;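 active means inhibition of aptamer binding above 40%, roughly 3 SD of noise, on plates passing a quality check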;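 further: median bead fluorescence of bound FAM aptamer so fluorescent compounds give negative values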
# MEKK2wt confirm = modulators of MEK5 binding to wildtype MEKK2, confirmation, biochemical, single concentration, multiplex bead flow cytometry; shares compounds with MEKK3 PB1 HTS; Alexa488-MEK5 binding to MEKK2 WT; actives lie on both sides; binding response (% of control), % at 10 µM; 5,900 tested, 2.4% active; in the data active means binding response below about 16% or above about 210%; inactive means in between
# MEKK2mut confirm = mutant MEKK2 PB1-MEK5 binding signal retest – biochemical, single concentration, multiplex bead flow cytometry, confirmation; shares compounds with MEKK3 PB1 HTS; Alexa488-MEK5 binding to MEKK2 mutant; percent response, % at 10 µM; 5,900 tested, 2% active; AID 1893, 2009; in the data active means percent response mostly above about 71%, no sharp cut-off; inactive means mostly below about 38%;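 further: higher means compound restores mutant binding toward wildtype level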
# MEKK3 confirm = MEKK3 wild-type PB1 binding to MEK5, inhibitors, confirmation, biochemical, bead multiplex flow cytometry, single concentration, wildtype. shares compounds with MEKK3 PB1 HTS. Alexa488-MEK5 binding to MEKK3; stronger effect = lower value. binding response (% of control), % at 10 µM. 5,900 tested, 1.8% active;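 active means binding response below 72% of control, or above a set upper limit, though filed actives all read lower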;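 further: 100% = DMSO only wells and 0% = binding blocked by excess unlabeled MEK5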
# Active calls of the source: *; x = no result given; ! = not confirmed by another sample; [ ] = dose if it differs, or a comment. This is a sample that favours compounds with a hit; in the whole collection about 2.5% have one here.
SMILES,MEKK3 PB1 HTS,MEKK2 mut-MEK5,MEKK2 WT-MEK5,GRK2 inh,MEKK2wt confirm,MEKK2mut confirm,MEKK3 confirm
CC[C@H](C)[C@H](NC(N)=O)C(=O)Nc1ccc(S(=O)(=O)NC(C)C)cc1,97.0,4.0,99.0,1.0,x,x,x
O=c1c2c([N+](=O)[O-])cc([N+](=O)[O-])cc2sn1Cc1ccccc1,99.0,2.0,102.0,4.0,x,x,x
CCN(CC)CCC(c1ccc2c(c1)OCO2)c1c(O)cc(OC)cc1OC (stereo not drawn),119.0,12.0,150.0*,1.0,116.0,3.0,105.0
CC1(C)Cc2c(cnn2-c2cccc(F)c2)C(NC(=O)c2csnn2)C1 (stereo not drawn),102.0,7.0,102.0,3.0,x,x,x
COc1ccc(S(=O)(=O)N[C@@H](CC(C)C)C(=O)O)cc1,80.0*[inhibitor],-4.0,87.0,3.0,102.0,2.0,106.0
COc1ccccc1CC(=O)NN1C(=O)c2ccccc2C1=O,97.0,0.0,98.0,0.0,x,x,x
COc1cc(OC)c2c(c1)C(=O)OC2,131.0*,0.0,106.0,3.0,99.0,2.0,99.0
CCCCOc1cc(NCc2ccccc2)c2ncn(C(C)C)c2c1,x,x,x,1.0,x,x,x
CCCc1nc2sc3c(=O)n(N)cnc3c2c2c1COC(C)(C)C2,97.0,2.0,106.0,2.0,x,x,x
O=C(Nc1ccccc1)/C(=C\c1ccncc1)NC(=O)c1ccccc1,131.0*,6.0,120.0,0.0,96.0,-2.0,94.0
COc1ccc(CCNC(=O)COC(=O)COc2ccc(Cl)cc2)cc1OC,98.0,-2.0,96.0,0.0,x,x,x
CCC(C)(C)n1nnnc1C(c1cccnc1)N1CCN(c2cccc(C(F)(F)F)c2)CC1 (stereo not drawn),123.0*,7.0,120.0,1.0,101.0,-2.0,102.0
N#Cc1cn(CC(=O)NCc2cccnc2)c2ccccc12,99.0,-1.0,101.0,3.0,x,x,x
COC(=O)c1c(C)oc(C)c1S(=O)(=O)Nc1ccccc1,132.0*,24.0,130.0,3.0,98.0,-2.0,102.0
CCOc1ccccc1NC1=NCC(=O)N1Cc1ccc(F)cc1,110.0,4.0,104.0,0.0,x,x,x
Cc1cccc(NCc2cc(Cl)ccc2O)n1,82.0*[inhibitor],4.0,107.0,0.0,101.0,3.0,101.0
Cc1c(/C=N/NC(=O)c2ccccc2O)c2ccccn2c1C(=O)c1ccc(F)cc1,142.0*,1.0,108.0,0.0,89.0,-11.0,98.0
CCCN1C2CCCC1CC(NC(=S)Nc1ccc(OC)cc1)C2 (stereo not drawn),102.0,4.0,105.0,0.0,x,x,x
COc1ccc(C(=O)NCC(=O)OCC(=O)Nc2cc(OC)ccc2OC)cc1,99.0,2.0,98.0,0.0,x,x,x
OC(CN1CCNCC1)Cn1ccc2ccccc21 (stereo not drawn),107.0,35.0*,153.0,0.0,156.0,33.0,105.0
OCCN1CCN(CCCN2c3ccccc3Sc3ccc(C(F)(F)F)cc32)CC1,114.0,19.0,175.0*,0.0,132.0,17.0,108.0
COc1ccc(-c2noc(N3CCC(C(=O)Nc4ccccc4Cl)CC3)n2)cc1,100.0,2.0,102.0,0.0,x,x,x
CCOc1cc(/C=N/NC(N)=O)cc(Br)c1OCC(=O)Nc1ccccc1C,122.0*,12.0,114.0,4.0,106.0,7.0,105.0
Cc1nn(-c2cc(N3CCCCCC3)ccc2[N+](=O)[O-])c(=O)c2ccccc12,105.0,0.0,98.0,5.0,x,x,x
O=C(CCC1CCCCC1)NCCN1C2=NC[C@H](Cc3ccccc3)N2C[C@H]1Cc1ccc(O)cc1,106.0,37.0,163.0*,0.0,172.0,89.0*,99.0
